# According to PubChem BioAssay (Tox21):
# Inconclusive results are not listed. Where a call stands in place of a potency, no number is given. Some structures have more than one record in an assay (separate samples or runs), and their calls can disagree. Active and inactive are the calls of the source. Calls come from the whole dose curve.
# Tests used:
# [1] = molecular target: Acetylcholinesterase (Homo sapiens) (UniProt P22303); experiment: Acetylcholinesterase (AChE) small molecule antagonists: colormetric cell-based qHTS assay (AID 1347395); conditions: SH-SY5Y cells AChE activity, colorimetric (Ellman); series mostly up to 115 µM; note: nearly all actives have a fitted effect of over 30% in size; note: potency is the fitted concentration of half-maximal effect
# Chain of Acetylcholinesterase (Homo sapiens) (P22303 whole entry, looked up): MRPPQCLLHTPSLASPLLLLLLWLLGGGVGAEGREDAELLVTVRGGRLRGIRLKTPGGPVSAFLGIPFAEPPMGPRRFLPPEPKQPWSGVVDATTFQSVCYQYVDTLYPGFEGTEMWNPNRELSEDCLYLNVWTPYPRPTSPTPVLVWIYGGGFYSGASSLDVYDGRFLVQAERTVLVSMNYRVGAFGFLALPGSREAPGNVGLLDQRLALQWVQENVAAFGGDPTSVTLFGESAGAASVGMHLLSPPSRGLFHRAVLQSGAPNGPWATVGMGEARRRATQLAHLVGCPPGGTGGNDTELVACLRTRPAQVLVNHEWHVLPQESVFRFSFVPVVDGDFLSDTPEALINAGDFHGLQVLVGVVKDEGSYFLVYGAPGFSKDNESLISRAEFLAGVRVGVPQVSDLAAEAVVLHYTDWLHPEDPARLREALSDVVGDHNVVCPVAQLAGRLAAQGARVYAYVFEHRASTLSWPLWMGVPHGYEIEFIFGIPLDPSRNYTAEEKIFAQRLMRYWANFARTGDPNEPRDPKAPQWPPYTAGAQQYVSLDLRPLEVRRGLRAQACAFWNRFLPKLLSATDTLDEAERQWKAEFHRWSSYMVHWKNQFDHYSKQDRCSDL
# Summary of the method: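 SH-SY5Y cells, plated overnight at 37 C, were exposed to compounds for 30 min at 37 C and 5% CO2. Acetylthiocholine plus DTNB was then added, and thiocholine from endogenous AChE was quantified colorimetrically after 90 min at 37 C.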
# [2] = molecular target: Acetylcholinesterase (Homo sapiens) (UniProt P22303); experiment: Acetylcholinesterase (AChE) small molecule antagonists: enzyme-based qHTS assay (AID 1347397); conditions: Potency: AChE enzyme activity inhibition; outcome: AChE enzyme activity inhibition; series mostly up to 115 µM; note: nearly all actives have a fitted effect of over 55% in size; note: potency is the fitted concentration of half-maximal effect
# Summary of the method: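 First, recombinant human AChE (50 mU/mL as dispensed) received test compound or DMSO. Second, plates stood 30 min at room temperature. Third, DTNB and acetylthiocholine were added, followed by 10 min at room temperature and colorimetric detection.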
# [3] = molecular target: Acetylcholinesterase (Homo sapiens) (UniProt P22303); experiment: Acetylcholinesterase (AChE) small molecule antagonists: fluorescence cell-based qHTS assay (AID 1347398); conditions: SH-SY5Y cells; Potency: AChE activity; outcome: AChE activity; series mostly up to 115 µM; note: nearly all actives have a fitted effect of over 50% in size; note: potency is the fitted concentration of half-maximal effect
# Summary of the method: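 Homogeneous quantitative HTS format. SH-SY5Y cells seeded at 2,000 per well settle overnight at 37 C. Compound pretreatment runs 30 min (37 C, 5% CO2); substrate/probe mix then reacts 40 min at RT before reading 490/520 nm.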
# [4] = molecular target: Acetylcholinesterase (Homo sapiens) (UniProt P22303); experiment: Acetylcholinesterase (AChE) small molecule antagonists: enzyme-based qHTS assay with human liver microsomes (AID 1347399); conditions: Potency: qHTS inhibition; outcome: qHTS inhibition; series mostly up to 115 µM; note: nearly all actives have a fitted effect of over 60% in size
# Summary of the method: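 Recombinant human AChE (50 mU/mL in the enzyme mix) and human liver microsomes (0.25 mg/mL final) were preincubated with compound and NADPH (0.25 mg/mL final) for 30 min at 37 C. Acetylthiocholine/DTNB was then added; thiocholine was read colorimetrically after 10 min at room temperature.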
SMILES,Potency [1],Potency [2],Potency [3],Potency [4],"activity, negative = inhibition [1]","activity change, negative = inhibition [2]","activity change, negative = inhibition [3]","activity change, negative = inhibition [4]"
COc1nc(C)nc(NC(=O)NS(=O)(=O)c2ccccc2OCCCl)n1,inactive,inactive,inactive,inactive,,,,
O=C(O)CN(CCN(CC(=O)O)CC(=O)O)CCN(CC(=O)O)CC(=O)O,,,,,0.969% [at 23.6 µM] (inactive),0.748% [at 23.6 µM] (inactive),7.05% [at 23.8 µM] (inactive),0% [at 23.6 µM] (inactive)
N[C@@H](CCC(=O)O)C(=O)O,inactive,inactive,inactive,inactive,,,,
O=C1CCCCCCCCCCC1,inactive,inactive,inactive,inactive,,,,
COc1cc2c(cc1OC)CN(C(=O)[C@H](C)N[C@@H](CCc1ccccc1)C(=O)O)[C@H](C(=O)O)C2,inactive,inactive,inactive,inactive,,,,
CCCCCCCCCC,inactive,inactive,inactive,inactive,,,,
O=c1n(CC2CO2)c(=O)n(CC2CO2)c(=O)n1CC1CO1 (stereo not given),inactive,inactive,inactive,inactive,,,,
COC(=O)c1ccc(C)cc1,inactive,inactive,inactive,inactive,,,,
O=C(O)c1cc(C(=O)O)cc([N+](=O)[O-])c1,inactive,inactive,inactive,inactive,,,,
CC(C)(CO)[C@@H](O)C(=O)NCCC(=O)O,inactive,inactive,inactive,inactive,,,,
Cc1ccc(C(=O)O)o1,inactive,inactive,inactive,inactive,,,,
CCC(CC)Nc1ccc(C)c(C)c1,inactive,inactive,inactive,inactive,,,,
C1CC(COCC2CO2)CCC1COCC1CO1 (stereo not given),inactive,inactive,inactive,inactive,,,,
CCCN(CCC)C(=O)C(CCC(=O)OCCCN1CCN(CCOC(=O)Cc2c(C)n(C(=O)c3ccc(Cl)cc3)c3ccc(OC)cc23)CC1)NC(=O)c1ccccc1 (stereo not given),inactive,inactive,inactive,inactive,,,,
CCOC(=O)n1ccn(C)c1=S,inactive,inactive,inactive,inactive,,,,
O=S(=O)(O)CC(O)CCl (stereo not given),inactive,inactive,inactive,inactive,,,,
CC(=O)N1CCN(c2ccc(O)cc2)CC1,inactive,inactive,inactive,inactive,,,,
CCCCCCCCOCCC#N,inactive,inactive,inactive,inactive,,,,
O=C(O)CNc1ccccc1,inactive,inactive,inactive,inactive,,,,
CCSC(=O)N(CC(C)C)CC(C)C,inactive,inactive,inactive,inactive,,,,

SMILES,Potency [1],Potency [2],Potency [3],Potency [4],"activity, negative = inhibition [1]","activity change, negative = inhibition [2]","activity change, negative = inhibition [3]","activity change, negative = inhibition [4]"
CCCCOCCOCCOCCOCCO,inactive,inactive,inactive,inactive,,,,
COc1cc(C)c(Cc2cnc(N)nc2N)cc1OC,inactive,inactive,inactive,inactive,,,,
CC(=O)SC[C@@H](C)C(=O)N1CCC[C@H]1C(=O)N[C@@H](Cc1ccccc1)C(=O)O,inactive,inactive,inactive,inactive,,,,
COc1ccc(NC(=O)CC(C)=O)cc1,inactive,inactive,inactive,inactive,,,,
COCCOCCOCCOCCO,inactive,inactive,inactive,inactive,,,,
CCOC(=O)c1c(C)n(C)c2ccc(O)cc12,inactive,inactive,inactive,inactive,,,,
Cc1cccc(C)c1C,inactive,inactive,inactive,inactive,,,,
C=COCCOCCOC=C,inactive,inactive,inactive,inactive,,,,
OC(Cn1cncn1)(Cn1cncn1)c1ccc(F)cc1F,inactive,inactive,inactive,inactive,,,,
CCCCCCC(C)O (stereo not given),inactive,inactive,inactive,inactive,,,,
CC1=C(Br)C(=O)C(Br)=C/C1=C(/c1ccccc1S(=O)(=O)O)c1cc(Br)c(O)c(Br)c1C,inactive,inactive,inactive,inactive,,,,
O=C(O)c1cc(O)c2c(c1)C(=O)c1cccc(O)c1C2=O,inactive,inactive,inactive,inactive,,,,
Cc1cc(SC2=C(O)C[C@@](CCc3ccc(N)cc3)(C(C)C)OC2=O)c(C(C)(C)C)cc1CO,inactive,inactive,inactive,inactive,,,,
COc1cc(C(=O)N2CCOCC2)cc(OC)c1OC,inactive,inactive,inactive,inactive,,,,
c1ccc2c(c1)[nH]c1ccccc12,inactive,inactive,inactive,inactive,,,,
NCCCN1CCN(CCCN)CC1,inactive,inactive,inactive,inactive,,,,
C[Si](C)(C)O[Si](C)(C)C,inactive,inactive,35.4 µM (active) and inactive,inactive,,,,
CCCC(=O)O[C@]1(C(=O)CC)CC[C@H]2[C@@H]3CCC4=CC(=O)CC[C@]4(C)[C@H]3[C@@H](O)C[C@@]21C,inactive,inactive,inactive,inactive,,,,
C=CC(=O)CCCCC,inactive,inactive,inactive,inactive,,,,
Cc1ncc(CO)c(C=O)c1O,inactive,inactive,inactive,inactive,,,,

SMILES,Potency [1],Potency [2],Potency [3],Potency [4],"activity, negative = inhibition [1]","activity change, negative = inhibition [2]","activity change, negative = inhibition [3]","activity change, negative = inhibition [4]"
O=C1OC2(c3ccccc31)c1cc(I)c(O)c(I)c1Oc1c2cc(I)c(O)c1I,36 µM (active) and inactive,40.4 µM (active) and inactive,inactive,inactive,,,,
Cc1cn([C@H]2C=C[C@@H](CO)O2)c(=O)[nH]c1=O,inactive,inactive,inactive,inactive,,,,
C[C@@H](NCCCc1cccc(C(F)(F)F)c1)c1cccc2ccccc12,inactive,inactive,inactive,inactive,,,,
NCCCCCCN,inactive,inactive,inactive,inactive,,,,
CC(O)C(CO)C(C)O (stereo not given),inactive,inactive,inactive,inactive,,,,
CCCCC(CC)COCCCN (stereo not given),inactive,inactive,inactive,inactive,,,,
COc1ccc2cc1Oc1cc3c(cc1OC)CC[N+](C)(C)[C@H]3Cc1ccc(cc1)Oc1c(OC)c(OC)cc3c1[C@@H](C2)[N+](C)(C)CC3,inactive,inactive,inactive,inactive,,,,
O=C(O)CC(C(=O)O)S(=O)(=O)O (stereo not given),inactive,inactive,inactive,inactive,,,,
CC(=O)c1ccccc1[N+](=O)[O-],inactive,inactive,inactive,inactive,,,,
O=S1(=O)CCCO1,inactive,inactive,inactive,inactive,,,,
CCOc1ccc(NC(=O)CC(C)O)cc1 (stereo not given),inactive,inactive,inactive,inactive,,,,
c1ccc2c(c1)-c1cccc3c1c-2cc1ccccc13,inactive,inactive,inactive,inactive,,,,
CCCc1nc(C)c2c(=O)[nH]c(-c3cc(S(=O)(=O)N4CCN(CC)CC4)ccc3OCC)nn12,inactive,inactive,inactive,inactive,,,,
O=S(=O)(O)C(F)(F)F,inactive,inactive,inactive,inactive,,,,
CCO[Si](CCC#N)(OCC)OCC,inactive,inactive,inactive,inactive,,,,
CC(=O)c1ccc(S(=O)(=O)NC(=O)NC2CCCCC2)cc1,inactive,inactive,inactive,inactive,,,,
CC(C)(Oc1ccc(C2CC2(Cl)Cl)cc1)C(=O)O (stereo not given),inactive,inactive,inactive,inactive,,,,
OC1OCCOC1O (stereo not given),inactive,inactive,inactive,inactive,,,,
CCc1cc(Cl)c(OC)c(C(=O)NC[C@@H]2CCCN2CC)c1O,inactive,inactive,inactive,inactive,,,,
CCOC(=O)Cn1c(=O)sc2cccc(Cl)c21,inactive,inactive,inactive,inactive,,,,
